Drawing on PubChem BioAssay (NCI), this text covers growth inhibition for 40 compounds.

The panel holds about 79,000 compounds, 15% with a hit somewhere; the sample as a whole holds those more often. Unmarked numbers belong to inactive results. Active and inactive are the calls of the source. Rule as the data show it: active = growth inhibition above about 70%; inactive = the rest.

This assay in a line: NCI Yeast Anticancer Drug Screen. Data for the rad50 strain (AID 155).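 Also: 0% = growth of vehicle-only cultures of the same strain.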 To be noted: S. cerevisiae rad50 strain growth inhibition; at 50.0 µM; hits give high values. On the procedure:
Growth inhibition of yeast strains with defined genetic alterations is measured as a screen for potential anti-cancer activity. Selected strains with alterations in DNA damage repair or cell cycle control were exposed to compounds and growth inhibition was measured relative to vehicle treated controls. The strain used in this assay is rad50
Regarding `c1ccc(Cc2[nH]nc(-c3n[nH]c(Cc4ccccc4)c3-c3ccccc3)c2-c2ccccc2)cc1`, the growth inhibition is -28.8%.

`COC(=O)CCCCCCCCCCC1C=CCC1` (stereo not given): the growth inhibition is -3.5%.

In the case of `Nc1nc(N)nc(-c2ccccc2NS(=O)(=O)c2ccc([N+](=O)[O-])cc2)n1`, the growth inhibition was 1.6%. On to `O=C1NC(=S)NC(=O)C1=Cc1ccccc1OCc1ccccc1`, for which the growth inhibition is -19.4%. To `C=C(C)COc1ccc(/C=C/C(=O)OCC)cc1` belongs 9.8%. With `OCCN(CO)CCO` the figure was -23.8%; with `C=C(CN(C)C)C1(c2ccccc2)CC2(CCCC2)C(=O)O1` (stereo not given), 24.2%. On to `COC(=O)C(C(=O)C(=O)Nc1ccc([N+](=O)[O-])cc1)c1nc2ccc([N+](=O)[O-])cc2[nH]c1=O` (stereo not given), for which the growth inhibition is 8.95%. To `COc1ccc(/C=C2\N=C(c3ccccc3)OC2=O)c(Cl)c1OC` belongs -9.35%; to `CC(=O)OCC1OC(n2nc(/C=C/c3ccccc3)c(=O)n(-c3ccccc3)c2=S)C(OC(C)=O)C(OC(C)=O)C1OC(C)=O` (stereo not given), 0.1%; to `O=C(NC1CCCCC1C1CCCCC1)c1ccc(Cl)cc1` (stereo not given), 1.55%.

Take `O=Cc1cccc2ccc3cccc(C(=O)O)c3c12`: the growth inhibition is 34%.

Consider `OCCc1ccc2ccccc2c1`, for which the growth inhibition is 4.05%. As for `O=C(O)C1CCC(C(=O)O)CC1.[NH-]C1CCCCC1[NH-].[Pt+2]` (stereo not given), the growth inhibition is 45.6%.

With `NC(=O)NC(=O)c1ccco1`, the growth inhibition is 52.7%. Consider `COc1cc(C2=N/C(=C\c3cc(Br)cc(Br)c3O)C(=O)O2)cc(OC)c1OC`, for which the growth inhibition was 83.2% (active). For `CC(/C=C/C(=O)c1sc(C(N)=S)nc1C)=C\c1ccccc1`, the growth inhibition is 4.55%. With `CC1OC(c2ccccc2)C(=O)N1C1(C)C(=O)N2CCOC21c1ccccc1` (stereo not given) the figure was 8.4%; with `CCCCC1(O)c2ccc3ccccc3c2C(O)(CCCC)c2cccc(-c3ccccc3)c21` (stereo not given), 24.1%. To `NC(=O)C(CNCc1ccccc1)NCc1ccccc1` (stereo not given) belongs -1.5%; to `CN(CC(=O)O)c1ncc2c(n1)-c1ccccc1SC2`, 20.5%.

For `COc1ccccc1Nc1nc(NNC(=O)Cc2ccccc2)nc(NNC(=O)c2ccncc2)n1`, the growth inhibition was 27.4%.

As to `CCc1n[nH]c(=S)n1/N=C/c1ccc(-c2ccc([N+](=O)[O-])cc2)o1`, the growth inhibition is 14.6%. With `Oc1ccc(O)c2c1CC=CC2` the figure was 12.2%; with `COc1ccc([N+](=O)[O-])cc1NC(=S)NC(=O)c1cccc(Br)c1`, -8.6%; with `COCCCNC(=O)C1=CCCN(C)C1`, 6%. On to `O=C1c2cccc3cc([N+](=O)[O-])cc(c23)C(=O)N1C(Cc1ccccc1)c1ccccc1` (stereo not given), for which the growth inhibition is 4.1%. For the compound `CCOC(=O)Nc1c2ccccc2c(NC(=O)OCC)c2ccccc12`, the growth inhibition is 30.2%.

As for `CC(NCCCNC(C)C(=O)O)C(=O)O` (stereo not given), the growth inhibition is 21.8%.

Turning to `CC(C)CCC(C)c1ccncc1` (stereo not given), the growth inhibition was 11.7%. To `O=C(O)CSc1nc2ccc(N3C(=O)C4C5C=CC(C5)C4C3=O)cc2s1` (stereo not given) belongs 29.4%; to `CNC(=O)OCc1c(COC(=O)NC)c(C)n(-c2ccc(F)cc2)c1C`, 30.1%. For `Oc1cc(O)c(Cl)cc1Cl`, the growth inhibition is 15.4%. In the case of `CC1CCC2OC23C(=O)C2OC2C(C(C)(C)O)C13C` (stereo not given), the growth inhibition is -3.25%. Consider `O=C/C=C/N=c1ccn(O)cc1`, for which the growth inhibition was 8.65%. With `CC(=O)OC(C(=O)Nc1nncs1)c1ccccc1` (stereo not given) the figure was 7.05%; with `O=C(C1OC1c1ccccc1)C1OC1c1ccccc1` (stereo not given), -6.05%; with `CCOC(=O)C(C(=O)OCC)=C(C)C`, -9.9%.

Regarding `CC(C)[C@@H]1CC[C@@H](C)C[C@H]1OC(=O)c1c2n(c3ccccc13)C[C@H]1OC(C)(C)O[C@@H]21`, the growth inhibition is 5.15%.

On to `CCCCCC(CC)OC(=O)Nc1cccc2ccccc12` (stereo not given), for which the growth inhibition is 6.05%.
